Data reported in the supplement of paper PMC6555819.

Legend:
Assay in all cases: PBM binding z-score (relative to random genomic background probes); higher = stronger binding; sequences stand for … in GC…GCGATTGACAGCGTAGAATGAAGG
[1] = tested on: RARb homodimer (NR concentration 270 nM)
Method in brief: (§1)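 The probes on custom Agilent 4×180K protein-binding microarrays were double-stranded, with 34-nt variable regions bearing direct-repeat seeds, single-nucleotide variants, half-site ablations and random human genomic background sequences. Incubation lasted 1 h with ligand-free nuclear receptor dimers in PBS pH 7.4, 2% milk, 0.02% Triton X-100, 1 mM DTT, 0.2 mg/mL BSA and 0.4 mg/ml salmon testes DNA. Antibodies against each partner (one per run) detected bound dimers, and fluorescence scans were regression-normalized. Binding z-scores take the random background probes as reference.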

[2] = tested on: RARg:RXRa (NR concentration 270 nM, RXRa partner concentration 90 nM)
Method in brief: as §1

[3] = tested on: RARg homodimer (NR concentration 270 nM)
Method in brief: as §1

[4] = tested on: RXRa DBDmut IVT, anti-RXR (DBD mutation: RXRa K156A/R161A, NR concentration 90 nM)
Method in brief: as §1

[5] = tested on: RXRa homodimer (NR concentration 180 nM)
Method in brief: as §1

[6] = tested on: THRa:RXRa (NR concentration 90 nM, RXRa partner concentration 90 nM)
Method in brief: as §1

[7] = tested on: THRa homodimer (NR concentration 90 nM)
Method in brief: as §1

[8] = tested on: VDR homodimer (NR concentration 270 nM)
Method in brief: as §1

Row | Sequence | PBM binding z-score [1] | PBM binding z-score [2] | PBM binding z-score [3] | PBM binding z-score [4] | PBM binding z-score [5] | PBM binding z-score [6] | PBM binding z-score [7] | PBM binding z-score [8]
1 | CCTTTCGGGTCACTGACAGGTTATAGCATTTGGA | 3.44 | 5.76 | 4.91 | 2.55 | 5.16 | 4.17 | 2.95 | 1.19
2 | TCAGACAGGTGAAGGGAACTCAGGTACGCAGTCG | 0.93 | 0.546 | 0.498 | 1.36 | 0.877 | 0.891 | 0.717 | 0.463
3 | CCTTGCGGGTCACGAGGTTATAGCACGACGAGCG | 3.64 | 5.78 | 5.02 | 1.62 | 6.53 | 3.68 | 1.34 | 1.93
4 | AGAATGAGGTTATTAAGATAAGGGAATTGCGGTC | 0.848 | 1.41 | 0.946 | 1.84 | 1.8 | 1.95 | 0.273 | 0.849
5 | ACTTACGGGTCAACGTGGTTATAGCACGCGTATA | 3.03 | 5.25 | 5.16 | 2.08 | 6.28 | 2.64 | 0.124 | 1.18
6 | TCTTGTAGATCAACAGGAGGTTTAGAAAGATCGA | -0.821 | -0.145 | -0.083 | 0.348 | -0.0846 | -0.426 | -0.597 | -0.584
7 | CCGATTAGTTGACCATAAGGGCAACCGAAGCTCG | 2.01 | 0.824 | 0.774 | 0.777 | 0.56 | 1.7 | 0.965 | 0.334
8 | ATATGTAGTTTAGCTGGGGTCATTCAGACTAGGC | 3.66 | 3.73 | 2.48 | 2.23 | 5.23 | 4.49 | 3.19 | 5.03
9 | CCTAGTTGGTCAGGAGGTCACCCACCGGATATGA | 4.11 | 4.91 | 4.4 | -0.0796 | 4.2 | 3.47 | 2.51 | 2.4
10 | TCTGCTAGGTCAACGATGGTCAGGTAATCTGCTA | 3.36 | 4.2 | 5.52 | 1.12 | 3.11 | 3.09 | 1.34 | -0.177
11 | ACTAGCAGGCCAAGGGTAACTCAAGATTAGTCCG | 0.76 | 0.469 | 0.734 | -0.0114 | 0.59 | 0.54 | -0.321 | -0.349
12 | GTACCAAGGTGAATAGGTCGTTGTTGAGTAGGCG | 1.89 | 2.4 | 1.05 | 0.135 | 1.64 | 1.81 | 0.601 | 0.168
13 | AGTCAAAGTTCATCTAGGTAACGGAAGATATGCT | 4.04 | 5.6 | 6.13 | 4.58 | 4.85 | 3.33 | 0.388 | 5.59
14 | TCTTGTAGATCAGCAGGTTAACAAAGCTGGCCAA | 0.38 | 0.348 | -0.352 | 0.44 | 0.609 | 0.517 | -0.468 | -0.328
15 | CCTAGCAGGCCAATCTGGGTAACTCAAGGCTTGA | -0.251 | -0.429 | -0.124 | 0.0487 | -0.515 | 1.86 | -0.653 | -0.997
16 | CCGACTCGGGCATAAGGTTACCATAAGCCAGCCC | 1.44 | 1.47 | 0.909 | -0.288 | 0.905 | 2.09 | 0.96 | -0.223
17 | GCTCGCAGGCCATTTGGGTCACTCAATGACGGGC | 1.93 | 1.23 | 1.41 | 0.0952 | 0.671 | 1.93 | 0.651 | 0.416
18 | GATACAGGGTCAAGCCCAGAGTACGCGTATTGAT | 3.52 | 5.73 | 5.47 | 2.9 | 6.59 | 3.45 | 0.87 | 2.39
19 | CCTTCTGGGCCAAGGTCATTGATCAGTCAAAGCA | 3.27 | 3.66 | 3.02 | 1.31 | 3.24 | 3.49 | 2.34 | 2.71
20 | ATCAAAAGGTCGTGAGGTGAGTATACAGAAAGGC | 3.41 | 4.87 | 4.4 | 1.25 | 5.51 | 3.49 | 1.89 | 1.49
21 | GCAGCTAGGTCAGGTTGGTCAGCTAACGGGTACG | 2.83 | 2.31 | 3.77 | 0.319 | 1.04 | 1.57 | 0.4 | 0.351
22 | ACTTGCGGGTCAACGAGGTTATAGCACGCGTATA | 3.37 | 5.21 | 4.88 | 2.41 | 5.33 | 3.81 | 1.31 | 3.69
23 | CCTGCTAGGTCAATGGTCAGCTATAGCAGCTCGC | 3.2 | 3.54 | 4.59 | 1.75 | 2.21 | 2.26 | 0.61 | 0.24
24 | CAGCCTAGGTCCGGGCCAGTATAGGAGGAACGTT | -0.676 | -0.685 | -0.755 | -1.37 | -0.779 | -0.819 | -1.03 | -0.835
25 | CCTATTAGTTGTCCATAAGGGCAACCGAAGCTCG | 1.81 | 1.01 | 0.8 | 0.67 | 0.161 | 1.8 | 1.64 | 1.07
26 | ACAGACAGGTGATGAGGGTAACTCAGGCTATCAT | 0.681 | 0.294 | 0.502 | -0.49 | 0.588 | 2.72 | 0.561 | -0.088
